# “And” between values parts separate entries of the source, which are not always exact repeats. Equal entries are not always repeated. Inconclusive results are not listed. A call without a number means that no potency is given here. Some compounds were tested as several samples or in several runs, with calls that do not always agree. The source made the active and inactive calls. Calls follow the shape of the dose curve; as a rule, active = well fitted curve in the direction sought with a large enough effect; inconclusive = small, poorly fitted or top-dose-only effect, or another doubt; inactive = no such curve, though single readings can be large; an effect the other way counts as inactive or inconclusive. Where a SMILES comes first, the peptide text is derived from it.
# How the values were obtained:
# [1] = Primary qHTS for inhibitors of nuclear receptor binding SET domain protein 2 (NSD2) in an isogenic RCH-ACV NSD2 p.E1099K mutant (9B) (AID 1645876)
# [2] = Primary qHTS for inhibitors of nuclear receptor binding SET domain protein 2 (NSD2) in an RCH-ACV wild type WT cells (2C) (AID 1645877)
# Also: nearly all actives have a fitted effect of over 70% in size.
# Potency is read from the fitted curve at half-maximal effect.
structure (smiles),measurement,setting,value
C[C@@H](O)[C@H](N)C(=O)N1CCC[C@H]1C(=O)N1CCC[C@H]1C(=O)N[C@H](C(N)=O)[C@@H](C)O (H-TPPT-NH2),"activity change, negative = viability loss",[1],0.764% [at 9.23 µM] (inactive)
same,"activity change, negative = cell killing",[2],-0.759% [at 9.23 µM] (inactive)
C[C@@H]1O[C@@H](O[C@H]2[C@H](OC(C#N)c3ccc(O)cc3)O[C@H](CO)[C@@H](O)[C@@H]2O)[C@H](O)[C@H](O)[C@H]1O (stereo not given in full),Potency,[1],inactive
same,Potency,[2],inactive
CN(NC(=O)CC(=O)NN(C)C(=S)c1ccccc1)C(=S)c1ccccc1,Potency,[1],40.9 nM (active) and 8.3 nM (active)
same,Potency,[2],40.9 nM (active) and 9.3 nM (active)
C[C@@H]1CC[C@]2(C(=O)O)CC[C@]3(C(=O)O)C(=CCC4[C@@]5(C)CC[C@H](O[C@@H]6O[C@@H](C)[C@H](O[C@@H]7O[C@H](CO)[C@@H](O)[C@H](O)[C@H]7O)[C@@H](O)[C@H]6O)C(C)(C)C5CC[C@]43C)C2[C@H]1C (stereo not given in full),Potency,[1],inactive
same,Potency,[2],inactive
c1ccc(Cc2ncc3c(n2)CCNCC3)cc1,Potency,[1],inactive
same,Potency,[2],inactive
CC1=C2[C@@H]([C@H](C)CC[C@H]2/C=C(\C)C(=O)O)[C@H](O)C1,Potency,[1],inactive
same,Potency,[2],inactive
CC(C)CC(=O)OC[C@H]1O[C@@](COC(=O)CC(C)C)(O[C@H]2O[C@H](CO)[C@@H](O)[C@H](O)[C@H]2OC(=O)CC(C)C)[C@@H](OC(=O)CC(C)C)[C@@H]1O,Potency,[1],inactive
same,Potency,[2],inactive
C=C1CCC2C(C)(C(=O)O)CC(O)CC2(C)C1CC/C(C)=C/C(=O)O (stereo not given),Potency,[1],inactive
same,Potency,[2],inactive
CC1=C(C)C(=O)OC(C(C)C2C(O)CC3C4C5OC5C5(O)CC(OC6OC(CO)C(O)C(O)C6O)CC(O)C5(C)C4CCC32C)C1 (stereo not given),Potency,[1],inactive
same,Potency,[2],inactive
COC(=O)C1=C[C@@H](O)[C@@H](O)[C@H](O[C@@H]2O[C@H](COC(=O)/C=C/c3ccccc3)[C@@H](O)[C@H](O)[C@H]2O)C1,Potency,[1],inactive
same,Potency,[2],inactive
CC1CCC2(C)C(CC(O)C(O)C23CO3)C1(C)CCC1=CC(O)OC1=O (stereo not given),Potency,[1],inactive
same,Potency,[2],inactive
C=C1CCC2(OC1)OC1CC3C4CC=C5CC(O)CC(O[C@@H]6OC[C@@H](O)[C@H](O)[C@H]6O)C5(C)C4CCC3(C)C1(O)C2C (stereo not given in full),Potency,[1],inactive
same,Potency,[2],inactive
C[C@]1(OC(=O)/C=C/c2ccccc2)C[C@H](O)[C@]2(O)C=CO[C@@H](O[C@@H]3O[C@H](CO)[C@@H](O)[C@H](O)[C@H]3O)C12 (stereo not given in full),Potency,[1],inactive
same,Potency,[2],inactive
C[C@@H]1C(=O)O[C@H]2[C@H]1CC[C@@]1(C)C(=O)C=C[C@](C)(O)[C@H]21,Potency,[1],inactive
same,Potency,[2],inactive
CC1(C)C[C@H]2C3=CCC4[C@@]5(C)CC[C@H](O[C@H]6O[C@H](C(=O)O)[C@@H](O)[C@H](O)[C@H]6O[C@H]6O[C@H](CO)[C@@H](O)[C@H](O)[C@H]6O[C@@H]6O[C@H](CO)[C@@H](O)[C@H](O)[C@H]6O)[C@](C)(CO)C5CC[C@@]4(C)[C@]3(C)CC[C@@]2(C)[C@H](O[C@@H]2OC[C@H](O)[C@H](OC3O[C@H](CO)[C@@H](O)[C@H](O)[C@H]3O)[C@H]2O)[C@@H]1O (stereo not given in full),outcome,[1],inactive [at 9.23 µM]
same,outcome,[2],inactive [at 9.23 µM]
COc1cc2c(cc1O)C1(Cc3ccc4c(c3C1=O)OCO4)N(C)CC2 (stereo not given),Potency,[1],inactive
same,Potency,[2],inactive
CC(=O)N1c2ccccc2C2(O)CC3C(=O)NC(CC(C)C)C(=O)N3C12 (stereo not given),Potency,[1],inactive
same,Potency,[2],inactive
CC(C)[C@H]1CCC(CO)=C[C@@H]1/C=C(\CO)C(=O)O,Potency,[1],inactive
same,Potency,[2],inactive
NC1CCC(N[C@@H]2C[C@H]2c2ccccc2)CC1 (stereo not given in full),Potency,[1],inactive
same,Potency,[2],inactive and 26.3 µM (active)
Nc1nc(CC(=O)Nc2ccc(CCNCC(O)c3ccccc3)cc2)cs1 (stereo not given),Potency,[1],inactive
same,Potency,[2],inactive
CCOc1c2c(c(OCC)c3ccccc13)C(=O)N(c1ccc(CC(=O)NS(=O)(=O)c3ccccc3)cc1)C2,Potency,[1],inactive
same,Potency,[2],inactive
COc1ccc(C(O[C@@H]2O[C@H](CO)[C@@H](O)[C@H](O)[C@H]2O)C(CO)Oc2ccc(/C=C/CO)cc2OC)cc1O (stereo not given in full),Potency,[1],inactive
same,Potency,[2],inactive
CC(C)C1=CCC(C)(O)C(OC2OC(CO)C(O)C(O)C2O)C1 (stereo not given),Potency,[1],inactive
same,Potency,[2],inactive
CCC(CCO[C@@H]1O[C@H](CO[C@H]2OC[C@](O)(CO)[C@H]2O)[C@@H](O)[C@H](O)[C@H]1O)C(C)(C)O (stereo not given in full),Potency,[1],inactive
same,Potency,[2],inactive
C=C1CC23CC1(O)CCC2C1=CC2OC(=O)C(C)(C2O)C1C3C(=O)O (stereo not given),Potency,[1],inactive
same,Potency,[2],inactive

# — PubChem BioAssay (NCATS)
